The record followed here is PubChem BioAssay (NCI).

About 83,000 compounds went through this panel and 20% of them were active in at least one assay; those are over-represented in the sample as a whole.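 96-well plates, one dose, 48 hours. Percent growth reported; active if below 10.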 A number with no mark means an inactive call. Active and inactive are the calls of the source.

Test systems include SK-MEL-2 melanoma; EKVX NSCLC; SN12C renal; UO-31 renal; TK-10 renal; ACHN renal; CAKI-1 renal; A498 renal; CCRF-CEM leukemia; MOLT-4 leukemia; SR leukemia; RPMI-8226 leukemia; OVCAR-8 ovarian; OVCAR-5 ovarian; OVCAR-4 ovarian; SK-OV-3 ovarian; IGROV1 ovarian; OVCAR-3 ovarian; HS 578T breast; NCI/ADR-RES ovarian.
Assay in all cases: NCI-60 one-dose screen, 48 h (100 = growth as untreated, 0 = no growth, -100 = all killed)
What all share (conditions): 10 µM unless noted

Regarding `COc1ccc2[nH]c(=O)c(CSc3ccccc3Nc3nccc(-c4ccc(C(F)(F)F)cc4)n3)cc2c1`, the growth with SK-MEL-2 melanoma is 41.9%; with EKVX NSCLC it was 54.3%; in the experiment with SN12C renal, -30.8% (active); in the experiment on UO-31 renal, 26.9%; with TK-10 renal, 97.1%; in the experiment with ACHN renal it was -29.4% (active). For the same compound, the growth with CAKI-1 renal was -6.85% (active); with A498 renal, 39.9%; in the experiment with CCRF-CEM leukemia, 7.12% (active); in the experiment with MOLT-4 leukemia it was -8.19% (active); with SR leukemia, -16.8% (active); with RPMI-8226 leukemia it was 4.65% (active). Also, the growth was 32.4% in the experiment on OVCAR-8 ovarian; 75.9% in the experiment on OVCAR-5 ovarian; 39.2% in the experiment with OVCAR-4 ovarian; 81.7% in the experiment on SK-OV-3 ovarian; 59.8% in the experiment on IGROV1 ovarian; 22.1% in the experiment on OVCAR-3 ovarian. Besides, the growth in the experiment on HS 578T breast was 42.5%; in the experiment with NCI/ADR-RES ovarian, 10.5%.

Take `FC(F)(F)c1cc2c(Cl)ncnc2n1CCC1CCOCC1`: the growth in the experiment with SK-MEL-2 melanoma was -91.2% (active); with EKVX NSCLC, 77%; in the experiment with SN12C renal, 40.7%; with UO-31 renal, -92.9% (active); with TK-10 renal, 98.3%; in the experiment on ACHN renal, -44.2% (active). For the same compound, the growth is 80.3% in the experiment on CAKI-1 renal; 97.8% with A498 renal; -14.5% (active) in the experiment with CCRF-CEM leukemia; -38.4% (active) in the experiment on MOLT-4 leukemia; -64.3% (active) in the experiment on SR leukemia; 72.2% in the experiment with RPMI-8226 leukemia. In addition, the growth in the experiment on OVCAR-8 ovarian was 18.1%; with OVCAR-5 ovarian it was 102%; in the experiment on OVCAR-4 ovarian, -16.5% (active); in the experiment on SK-OV-3 ovarian, 50.6%; in the experiment with IGROV1 ovarian, -90.6% (active); with OVCAR-3 ovarian, -75.4% (active). The growth in the experiment with HS 578T breast was -42.5% (active); with NCI/ADR-RES ovarian it was 69%.

Regarding `OC1CCC(Cn2c(C(F)(F)F)cc3c(Cl)ncnc32)CC1` (stereo not given), the growth was -89.4% (active) with SK-MEL-2 melanoma; 65.7% with EKVX NSCLC; 18.5% with SN12C renal; -80.2% (active) in the experiment on UO-31 renal; 105% in the experiment on TK-10 renal; -86.5% (active) in the experiment on ACHN renal. For the same compound, the growth with CAKI-1 renal is 53.1%; in the experiment on A498 renal, 119%; in the experiment on CCRF-CEM leukemia it was -7.23% (active); in the experiment on MOLT-4 leukemia it was -43.5% (active); in the experiment with SR leukemia, -58.9% (active); in the experiment with RPMI-8226 leukemia, 84.9%. The growth with OVCAR-8 ovarian was -4.04% (active); in the experiment on OVCAR-5 ovarian it was 94.6%; with OVCAR-4 ovarian, -19.9% (active); with SK-OV-3 ovarian, 57.7%; with IGROV1 ovarian, -85.7% (active); in the experiment on OVCAR-3 ovarian, -25.1% (active). The growth in the experiment with HS 578T breast was -35.7% (active); in the experiment on NCI/ADR-RES ovarian, 51.8%.

As to `Cc1ccc(C(C)C)cc1Oc1cccc(-c2c(-c3ccc(C(F)(F)F)cc3)ncn2C2CCNCC2)n1`, the growth was -93.1% (active) with SK-MEL-2 melanoma; -91% (active) with EKVX NSCLC; -92.1% (active) in the experiment with SN12C renal; -97.4% (active) with UO-31 renal; -94.9% (active) with TK-10 renal; -100% (active) with ACHN renal. Besides, the growth was -98.1% (active) in the experiment on CAKI-1 renal; -86.2% (active) with A498 renal; -73.8% (active) in the experiment with CCRF-CEM leukemia; -80.3% (active) in the experiment on MOLT-4 leukemia; -75.5% (active) in the experiment with SR leukemia; -59% (active) in the experiment on RPMI-8226 leukemia. Besides, the growth in the experiment with OVCAR-8 ovarian was -66.9% (active); with OVCAR-5 ovarian it was -69.5% (active); in the experiment with OVCAR-4 ovarian, -89% (active); with SK-OV-3 ovarian it was -93.7% (active); with IGROV1 ovarian, -91.5% (active); in the experiment on OVCAR-3 ovarian it was -69.2% (active). Further, the results for the growth in the experiment with HS 578T breast and with NCI/ADR-RES ovarian were -63.1% (active) and -83% (active), respectively.

For the compound `CC1=C(C)C(=O)C(N2CCSCC2)=CC1=O`, the growth in the experiment with SK-MEL-2 melanoma is 94.6%; with EKVX NSCLC, 92.6%; in the experiment with SN12C renal it was 100%; in the experiment with UO-31 renal it was 76.2%; with TK-10 renal, 130%; in the experiment on ACHN renal it was 96.6%. Further, the growth is 93.2% with CAKI-1 renal; 98.2% in the experiment on A498 renal; 81% in the experiment with CCRF-CEM leukemia; 86.3% in the experiment on MOLT-4 leukemia; 111% with SR leukemia; 72.9% with RPMI-8226 leukemia. Further, the growth in the experiment on OVCAR-8 ovarian is 92.7%; with OVCAR-5 ovarian, 97.2%; in the experiment with OVCAR-4 ovarian, 94.4%; in the experiment on SK-OV-3 ovarian it was 105%; with IGROV1 ovarian, 92.9%; in the experiment with OVCAR-3 ovarian, 101%. In addition, the growth is 103% with HS 578T breast and 93.7% in the experiment with NCI/ADR-RES ovarian.

Turning to `N/C(=N\c1nc2ccccc2s1)NC(=O)Nc1ccccc1[N+](=O)[O-]`, the growth is 20.5% with SK-MEL-2 melanoma; 38.7% in the experiment on EKVX NSCLC; 5.63% (active) in the experiment on SN12C renal; 26.8% in the experiment with UO-31 renal; 52.8% with TK-10 renal; 20.2% in the experiment with ACHN renal. In addition, the growth with CAKI-1 renal was 16%; in the experiment on A498 renal it was 89%; in the experiment on CCRF-CEM leukemia it was 1.29% (active); with MOLT-4 leukemia it was 15.2%; in the experiment with SR leukemia, 13.6%; with RPMI-8226 leukemia, 2.19% (active). In addition, the growth in the experiment with OVCAR-8 ovarian was -18.8% (active); with OVCAR-5 ovarian, 10.9%; with OVCAR-4 ovarian, 34.9%; in the experiment on SK-OV-3 ovarian it was 2.97% (active); in the experiment with IGROV1 ovarian, 20.2%; in the experiment with OVCAR-3 ovarian, -7.53% (active). The growth in the experiment on HS 578T breast was 41.5%; with NCI/ADR-RES ovarian, -11.3% (active).

With `Cc1ccc(Cl)cc1NC(=O)N/C(N)=N/c1nc2ccccc2s1`, the growth is -20.6% (active) in the experiment with SK-MEL-2 melanoma; 15.8% with EKVX NSCLC; -40% (active) in the experiment with SN12C renal; -13% (active) in the experiment with UO-31 renal; 14.7% in the experiment with TK-10 renal; -50.3% (active) with ACHN renal. The growth in the experiment with CAKI-1 renal was -2.72% (active); in the experiment with A498 renal, 5.76% (active); in the experiment with CCRF-CEM leukemia, -6.91% (active); in the experiment with MOLT-4 leukemia it was -8.52% (active); with SR leukemia, 5.59% (active); with RPMI-8226 leukemia, -7.24% (active). The growth in the experiment with OVCAR-8 ovarian is -51.4% (active); in the experiment with OVCAR-5 ovarian it was -28.7% (active); in the experiment on OVCAR-4 ovarian it was -34.8% (active); in the experiment with SK-OV-3 ovarian it was -25.6% (active); in the experiment with IGROV1 ovarian, -4.38% (active); with OVCAR-3 ovarian it was -67.7% (active). Moreover, the growth with HS 578T breast was 19%; with NCI/ADR-RES ovarian it was -34.8% (active).

As for `Clc1ccccc1Nc1nnc(-c2c[nH]c3ccccc23)o1`, the growth with SK-MEL-2 melanoma was -2.89% (active); in the experiment with EKVX NSCLC, 18.7%; in the experiment on SN12C renal it was 26.6%; in the experiment on UO-31 renal, 33.1%; in the experiment with TK-10 renal it was 69%; in the experiment with ACHN renal, 39.9%. The growth in the experiment with CAKI-1 renal is 32.7%; in the experiment on A498 renal, 113%; with CCRF-CEM leukemia, 9.07% (active); in the experiment with MOLT-4 leukemia it was 5.42% (active); in the experiment with SR leukemia, 15.7%; in the experiment on RPMI-8226 leukemia, 4.23% (active). Also, the growth in the experiment with OVCAR-8 ovarian was 13.4%; in the experiment with OVCAR-5 ovarian it was 29.8%; in the experiment with OVCAR-4 ovarian it was 73.2%; in the experiment on SK-OV-3 ovarian it was 22.1%; in the experiment on IGROV1 ovarian, 19.4%; in the experiment with OVCAR-3 ovarian, 9.25% (active). In addition, the figures for the growth with HS 578T breast and with NCI/ADR-RES ovarian were 18.2% and -18.8% (active), respectively.
